From PubChem BioAssay
DPM-DC inhibit – S. pneumoniae DPM-DC inhibitors, primary screen, biochemical, PK/LDH-coupled NADH fluorescence. diphosphomevalonate decarboxylase (Streptococcus pneumoniae D39). 65,000 compounds, 0.49% hits. calls only at 10 µM. purified DPM-DC. AID 556, 2006;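 active = the 320 compounds with the highest percent inhibition in the single-dose primary screen, excluding strongly autofluorescent ones, cut at about 32% in these data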;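 note: kinetic rate of NADH fluorescence loss reporting ADP formed by the decarboxylase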
Spn PMK inh – S. pneumoniae PMK inhibitors, primary screen, biochemical, mevalonate pathway, pilot trial included; phosphomevalonate kinase (Streptococcus pneumoniae D39); purified PMK, PK/LDH-coupled NADH absorbance 340 nm; inhibition, % at 10 µM; 65,000 compounds, 0.49% hits; AID 539, 2006;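 active = top-ranked compounds by inhibition in the single 10 µM screen, taking a fixed number of the strongest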;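 note: 0% = full reaction with DMSO carrier and 100% = background rate without enzyme reaction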
Abs 340nm – compound light absorbance at 340 nm, profiling panel, artefact control, biochemical, MLSMR library, data from PS, PMK, MK assays | compound absorbance at 340 nm, fold over control | fold change at 10 µM | 65,000 tested, under 10 active | AID 708, 2007;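 active = at 10 µM dose, initial 340 nm absorbance at least 2 fold that of control wells; inactive = change under 2 fold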;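 note: initial absorbance extrapolated from kinetic A340 decline of NADH oxidation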
Autofluor 339 – intrinsic fluorescence of library compounds, ex339/em460 – biochemical, MLSMR library, data from DPM-DC assay, artefact control, profiling panel; AID 709, 2007; 65,000 compounds, 5.5% hits; fluorescence fold increase at 10 µM; compound autofluorescence, ex339/em460 nm, NADH buffer; active compounds read high; 1 = no-compound wells, NADH background;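 active = at 10 µM, mean starting fluorescence two-fold or more over control wells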;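 note: signal is the first read of a kinetic run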
NADH coupling – inhibitors of PK/LDH coupling enzymes, profiling panel, artefact control, biochemical, MLSMR library | coupled PK/LDH NADH assays, four targets | IC50, µM (series often up to 10 µM), without a hit: top-dose inhibition | 65,000 compounds, 0.02% hits;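 active = single-dose screening hits from any of four coupled enzyme assays that gave an IC50 when retested across doses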;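 note: the DPM-DC format reads NADH fluorescence rather than 340 nm absorbance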
MK inhibit – S. pneumoniae MK inhibitors, primary screen, biochemical, PK/LDH-coupled NADH absorbance | purified MK, PK/LDH-coupled NADH absorbance 340 nm | inhibition, % at 10 µM | 65,000 compounds, 0.48% hits | AID 555, 2006;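 active = ranked among the strongest by inhibition in the single 10 µM screen, a fixed top-ranked set picked for dose follow-up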
Active calls of the source: *. Compounds with a hit are over-represented: about 6.8% of the library has one in this group of screens.

COc1ccc(-c2csc(N(CC3CCCO3)C(=O)c3ccco3)n2)cc1 (configuration not stated) was read as DPM-DC inhibit inactive, Spn PMK inh 3, Abs 340nm 1.1, Autofluor 339 2.7*, NADH coupling 5% and MK inhibit 12.
`CCCc1cc(=O)oc2cc(C)cc(OCC(=O)O)c12` gave Spn PMK inh 0, Abs 340nm 1.1, Autofluor 339 3.9*, NADH coupling 2% and MK inhibit 4.
`COc1ccc(-n2nc3cc(C)c(NC(=O)C(C)C)cc3n2)cc1` gave Spn PMK inh 8, Abs 340nm 1, Autofluor 339 5.1*, NADH coupling 6% and MK inhibit 3.
c1ccc(NC(=NCc2ccco2)c2ccccc2)cc1 was read as DPM-DC inhibit inactive, Spn PMK inh 27*, Abs 340nm 1, Autofluor 339 1.1, NADH coupling 9% and MK inhibit 0.
For c1ccc(CCNc2ncnc3nc[nH]c23)cc1 the results were DPM-DC inhibit inactive, Spn PMK inh 5, Abs 340nm 1.1, Autofluor 339 1.1, NADH coupling 3% and MK inhibit 0.
COc1ccccc1NC(=O)Cn1nnc(-c2ccccc2NC(=O)c2cccs2)n1 was read as DPM-DC inhibit inactive, Spn PMK inh 15, Abs 340nm 1, Autofluor 339 1.5, NADH coupling 12% and MK inhibit 21.
CCOC(=O)c1cc(C#N)c(NCc2ccccc2)nc1C was read as DPM-DC inhibit inactive, Spn PMK inh 5, Abs 340nm 1.1, Autofluor 339 1.7, NADH coupling 2% and MK inhibit 0.
COc1cccc2c(=O)c(C(=O)NCc3cccs3)c[nH]c12 was read as Spn PMK inh 14, Abs 340nm 1.1, Autofluor 339 3.7*, NADH coupling 9% and MK inhibit 4.
`CSc1ccc2[nH]c(=O)cc(C)c2c1` gave Spn PMK inh 1, Abs 340nm 1, Autofluor 339 3.8*, NADH coupling 2% and MK inhibit 2.
For CCOC(=O)N1CCC(Nc2nc3ccccc3n3nnnc23)CC1 the results were Spn PMK inh 13, Abs 340nm 1, Autofluor 339 4*, NADH coupling 7% and MK inhibit 0.
For O=C(N1CCOCC1)C(F)(F)C(F)(F)C(F)(F)C(F)(F)C(=O)N1CCOCC1 the results were DPM-DC inhibit inactive, Spn PMK inh 0, Abs 340nm 1, Autofluor 339 1.1, NADH coupling 4% and MK inhibit 11.
Screening CN(C)CCNC(=O)c1ccc(COCC(F)(F)F)cc1 returned DPM-DC inhibit inactive, Spn PMK inh 1, Abs 340nm 0.99, Autofluor 339 1, NADH coupling 3% and MK inhibit 8.
Screening COc1cc(/C=N/n2nnnc2N)ccc1O returned DPM-DC inhibit inactive, Spn PMK inh 9, Abs 340nm 1.1, Autofluor 339 1.3, NADH coupling 9% and MK inhibit 1.
Screening O=C(Cn1cnc2ccccc21)Nc1cc(C(F)(F)F)ccc1N1CCOCC1 returned DPM-DC inhibit inactive, Spn PMK inh 14, Abs 340nm 1, Autofluor 339 1.1, NADH coupling 5% and MK inhibit 0.
For O=C(O)c1nc2ccccc2nc1C(=O)O the results were DPM-DC inhibit inactive, Spn PMK inh 0, Abs 340nm 1, Autofluor 339 1.1 and NADH coupling 0%.
CCc1c(C)c(C#N)c2nc3ccccc3n2c1-n1nc(C)cc1C was read as DPM-DC inhibit inactive, Spn PMK inh 5, Abs 340nm 1, Autofluor 339 1.2, NADH coupling 2% and MK inhibit 0.
Screening CC1=C(C(=O)Nc2ccccc2C)C(c2ccc(C)o2)C2=C(CCCC2=O)N1 (configuration not stated) returned DPM-DC inhibit inactive, Spn PMK inh 18, Abs 340nm 1.1, Autofluor 339 1.3, NADH coupling 9% and MK inhibit 0.
Screening CCOC(=O)CSc1n[nH]c(-c2ccco2)n1 returned DPM-DC inhibit inactive, Spn PMK inh 13, Abs 340nm 1, Autofluor 339 1.1, NADH coupling 6% and MK inhibit 6.
COc1ccccc1-c1cc(C(F)(F)F)nc(S(=O)(=O)CCCC(=O)NC(C)C)n1 was read as DPM-DC inhibit inactive, Spn PMK inh 17, Abs 340nm 1.1, Autofluor 339 1.9, NADH coupling 11% and MK inhibit 7.
For CC1=C(C#N)C(C)C2=C(CC(C)(C)CC2=O)N1 (configuration not stated) the results were Spn PMK inh 0, Abs 340nm 1.1, Autofluor 339 2.1*, NADH coupling 4% and MK inhibit 7.
For COc1ccc(-c2cn3ccccc3n2)cc1OC the results were Spn PMK inh 4, Abs 340nm 1, Autofluor 339 4*, NADH coupling 10% and MK inhibit 16.
Screening CCOC(=O)c1ccc(NC(=O)CSc2nc(C)cc(=O)[nH]2)cc1 returned DPM-DC inhibit inactive, Spn PMK inh 26*, Abs 340nm 0.99, Autofluor 339 1.1, NADH coupling 16% and MK inhibit 14.
`CCCN1CCN(C(c2cc3cc4c(cc3[nH]c2=O)OCO4)c2nnnn2C(C)(C)C)CC1` (configuration not stated) gave Spn PMK inh 0, Abs 340nm 1.1, Autofluor 339 3.9*, NADH coupling 3% and MK inhibit 6.
`CC1CCN(C(=O)CSc2ccc3nnc(-c4ccc(F)cc4)n3n2)CC1` gave DPM-DC inhibit inactive, Spn PMK inh 12, Abs 340nm 1, Autofluor 339 2.3*, NADH coupling 5% and MK inhibit 1.
`Cc1[nH]n2c(=O)c3c(nc2c1-c1ccccc1)CCCC3` gave DPM-DC inhibit inactive, Spn PMK inh 9, Abs 340nm 1, Autofluor 339 1.5, NADH coupling 6% and MK inhibit 3.
